Compound activity (PubChem BioAssay)
Efflux pump mplx – inhibitors of Candida antifungal efflux pumps expressed in yeast. S. cerevisiae Candida pump triplex, Nile Red efflux. inhibition, % at 10 µM. 0.44% of 330,000 active. AID 485275;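 active = plate passing quality check with inhibition over a set limit, or well fluorescence over plate mean plus 4 SD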;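 also: Nile Red retained in pooled yeast measured as flow cytometry median fluorescence; higher means more Nile Red kept so more efflux inhibition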
GRK2 aptamer HTS – blocks RNA aptamer binding to human GRK2; P25098; bead flow cytometry, FAM-aptamer displacement from GRK2; inhibition of aptamer binding, % at 10 µM; 0.59% of 330,000 active; AID 488847;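 active = inhibition of aptamer binding above 40%, roughly 3 SD of noise, on plates passing a quality check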;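 also: median bead fluorescence of bound FAM aptamer so fluorescent compounds give negative values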
Yeast superoxide – lowers age-related superoxide in aged yeast cells; AID 2690; S. cerevisiae aged cells, superoxide DHE fluorescence; hits give low values; 0.18% of 330,000 active; superoxide response (% of plate mean), % at 10 µM;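 active = superoxide response under a set limit, about three screen SD below normal, cut at about 65% in these data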;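 also: yeast aged for seven days with compound at 30 °C before DHE staining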
ATG4B inh – inhibitors of human ATG4B cysteine protease. AID 504462. 0.51% of 340,000 active. ATG4B cleavage of LC3-PLA2, NBD-HPC fluorescence, 1 h. inhibition, % at 8.33 µM; in the data active = inhibition above about 40%
Target sequence (Q9Y4P1 whole entry, looked up): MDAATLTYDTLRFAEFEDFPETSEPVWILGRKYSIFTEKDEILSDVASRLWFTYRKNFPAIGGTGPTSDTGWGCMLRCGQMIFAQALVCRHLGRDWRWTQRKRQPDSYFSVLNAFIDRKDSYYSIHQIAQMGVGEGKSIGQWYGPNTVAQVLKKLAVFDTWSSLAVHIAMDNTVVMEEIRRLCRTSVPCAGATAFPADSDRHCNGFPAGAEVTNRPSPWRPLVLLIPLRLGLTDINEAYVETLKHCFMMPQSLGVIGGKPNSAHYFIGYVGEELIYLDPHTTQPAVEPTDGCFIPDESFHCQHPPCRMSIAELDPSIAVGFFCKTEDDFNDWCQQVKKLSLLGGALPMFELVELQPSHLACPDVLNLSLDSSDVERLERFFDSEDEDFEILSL
ATG4B confirm – ATG4B (human) inhibition, single-dose confirmed. shares compounds with ATG4B inh. ATG4B protease fluorescent substrate cleavage assay. inhibition, % at 8.33 µM. 92% of 320 active. AID 504757; in the data active = inhibition above about 39%
PLA2 ctr – PLA2 (human) inhibition in ATG4B counter-screen; shares compounds with ATG4B inh; purified PLA2, NBD-C6-HPC fluorescence, 45 min; inhibition, % at 8.33 µM; 66% of 1,600 active; in the data active = inhibition above about 50%
Target sequence (P04054 whole entry, looked up): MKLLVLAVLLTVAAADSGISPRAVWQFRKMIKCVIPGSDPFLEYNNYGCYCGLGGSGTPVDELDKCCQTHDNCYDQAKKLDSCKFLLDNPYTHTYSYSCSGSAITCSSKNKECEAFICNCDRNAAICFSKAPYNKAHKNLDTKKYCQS
Hits are given with their value; . = inactive; / = no result given. In the library only some 1.6% were active in any assay of this set; here they are far more common.

SMILES	Efflux pump mplx	GRK2 aptamer HTS	Yeast superoxide	ATG4B inh	PLA2 ctr	others
Cc1c(Cl)cccc1Nc1ccccc1C(=O)O	.	.	.	44	.	ATG4B confirm=57
COc1cccc2c1Oc1ncccc1N(C(=O)CCC(=O)NCc1cccc(C)c1)C2	.	.	.	.	/
Cc1cccc(C)c1OCc1nc2ccccc2c(=O)n1/N=C/c1ccc(OCC(=O)O)cc1	.	.	.	53	.	ATG4B confirm=62
CC(=O)c1cccc(NS(=O)(=O)c2ccc(-c3cc(C)no3)s2)c1	.	.	.	.	/
COc1ccc(NC(=O)C2CCCN(CCCc3ccccc3)C2)cc1OCC(C)C (configuration not stated)	.	.	.	.	/
CC1=CCC[C@@H]2[C@@](C)(CC/C(C)=C/C(=O)O)[C@H](C)CC[C@@]12C	/	/	/	79	81
O=C(N/N=C/c1c[nH]c2ccccc12)c1[nH]c2ccc(Br)cc2c1-c1ccccc1	/	/	/	.	/
O=C(CSc1nccn1-c1ncc(C(F)(F)F)cc1Cl)c1ccc(Br)cc1	.	.	.	104	.
CC1CC(C)CN(S(=O)(=O)N2CCCC(C(=O)NC(C)c3ccccc3)C2)C1 (configuration not stated)	.	.	.	.	/
Cc1nn(CCCC(=O)Nc2cc(Oc3ccccc3)cc([N+](=O)[O-])c2)c(C)c1[N+](=O)[O-]	.	.	.	53	63
O=C(CC1S/C(=N/N=C/c2cccs2)NC1=O)Nc1ccc(Cl)c(Cl)c1 (configuration not stated)	.	.	.	61	.	ATG4B confirm=59
CCCC1=NN2C(=N)/C(=C\c3cc(C)n(-c4cc(C)cc(C)c4)c3C)C(=O)N=C2S1	.	.	.	58	55
CC(C)(C)[C@H]1COC(=O)CCCC/C=C\C[C@H](CC(=O)N(CCO)Cc2ccccc2)C(=O)N1	.	.	.	.	/
CCn1cc(C(=O)OCC(=O)c2cc(C)n(-c3ccccc3F)c2C)c(=O)c2ccc(C)nc21	.	.	.	71	75
Cc1nc(NS(=O)(=O)c2cccs2)c2c3c(sc2n1)CCC3	.	.	.	.	/
O=C(/C=C/c1ccc(Cl)cc1Cl)N1CCN(c2ccccc2[N+](=O)[O-])CC1	.	.	.	53	60
Cc1csc(NC(=O)CSc2nnc(-c3ccoc3C)n2C(C)c2ccccc2)n1 (configuration not stated)	.	.	.	.	/
COc1ccc(NC(=O)CSc2nnc(Cc3cccs3)n2C)cc1	.	.	.	.	/
NC(=O)c1ccc(C(F)(F)F)n(Cc2c(Cl)cccc2Cl)c1=O	.	.	.	47	.
COc1ccc(-c2nnc(SCC(=O)c3ccc(O)cc3O)o2)cc1	.	.	.	.	/
Cc1cccc(Oc2ccc(NC(=O)c3ccccc3C(=O)O)cc2)c1C	.	.	.	69	70
Nc1c(C(=O)Nc2ccccc2F)sc2nc(-c3ccco3)ccc12	.	.	.	47.5	.
Cc1cc(/C=N/n2c(COc3ccccc3)nc3ccccc3c2=O)c(O)c([N+](=O)[O-])c1	.	.	.	60	.	ATG4B confirm=53
CCOc1cc(/C=C2\SC(=O)N(CC(=O)Nc3ccccc3F)C2=O)cc([N+](=O)[O-])c1O	.	.	.	43	.	ATG4B confirm=59
O=Cc1cccc(OCc2cccc3ccccc23)c1	.	.	.	61.0	72.7
SMILES	Efflux pump mplx	GRK2 aptamer HTS	Yeast superoxide	ATG4B inh	PLA2 ctr	others
COc1ccccc1C1CC(c2ccccc2)=NN1S(=O)(=O)c1ccccc1 (configuration not stated)	.	.	.	.	/
CCOC(=O)N1CCN(CC(O)COc2c(C)cc(C)cc2C)CC1 (configuration not stated)	.	.	.	.	/
Cc1cc(C)nc(NC(=O)CSc2nc3ccccc3s2)n1	.	.	.	.	/
Cc1ccc(-c2ccnc(-c3ccc(O)cc3)n2)cc1	.	.	.	.	/
O=S(=O)(c1ccc(Br)s1)N1CCC2(CC1)OCCO2	.	.	.	.	/
CC(Cc1nnc(N)s1)c1ccccc1 (configuration not stated)	.	.	.	.	/
O=C(O)CC(CP(=O)(c1ccccc1)c1ccccc1)C(=O)O (configuration not stated)	.	.	.	.	/
COc1cc(OC)cc(-c2cc3cc4c(cc3cn2)OCO4)c1	.	.	.	.	/
C=C(C)C(=O)OCC(O)COc1ccc(C(C)(C)c2ccc(OCC(O)COC(=O)C(=C)C)cc2)cc1 (configuration not stated)	.	.	.	.	/
COc1ccc(Br)cc1CNC(=O)C1CCCN(c2nc3ccccc3o2)C1 (configuration not stated)	.	.	.	63.6	67.7
COc1ccccc1CNC(=O)c1ccccc1OCc1ccc(F)cc1	.	.	.	44.4	.	ATG4B confirm=74.8
O=[N+]([O-])c1cccc(-c2cc3cccc[n+]3cc2-c2cccc([N+](=O)[O-])c2)c1	.	.	.	.	/
O=C(c1cnn(C(=O)COc2ccc(Cl)cc2)c1)c1ccccc1O	.	.	.	56.1	60.0
Cc1ccc(/C=C2\C(=O)Nc3ccccc32)o1	.	.	.	.	/
CCCc1nc2c(=O)n(C)c(=O)nc-2n(C)n1	/	/	/	77	.	ATG4B confirm=.
CC1(C)C2CCC1(C)C1(C2)NC(=O)c2ccccc2O1 (configuration not stated)	.	.	.	45	.	ATG4B confirm=70
COc1ccc(CNC(=O)C(=O)c2cn(CC(=O)N3CCOCC3)c3ccccc23)cc1	.	.	.	.	/
Nc1nc(SCc2ccccc2[N+](=O)[O-])c2ncn(Cc3ccccc3)c2n1	/	/	/	50.2	57.8
Cc1ccc2c(C)c(C(=O)NCc3ccc(S(N)(=O)=O)cc3)oc2c1	.	.	.	.	/
CCOC(=O)C1=C(C)N=c2s/c(=C/c3cccc([N+](=O)[O-])c3O)c(=O)n2C1c1ccccc1 (configuration not stated)	.	.	.	57.6	.
CN(CCc1ccccc1)C(=O)c1ccc(NC(=O)Cc2ccc(NC(=O)C3CCCN(C(=O)CCc4ccccc4)C3)cc2)cc1 (configuration not stated)	/	/	/	.	/
CCn1cc(C(=O)OCC(=O)Nc2ccccc2OC(F)F)c(=O)c2ccc(C)nc21	.	.	.	.	/
Cc1ccc(-c2csc3nc(SCC(=O)Nc4ccc(Cl)c(C(=O)O)c4)[nH]c(=O)c23)cc1	.	.	.	78	78
N#C/C(=C\c1ccccc1)C(=O)OCC(=O)N1CCCC1	.	.	.	.	/
CC(C)(C)c1nc(SCC(=O)c2ccccc2)c2ccccc2n1	.	.	.	51	.	ATG4B confirm=70
Cc1noc(/C=C/c2ccco2)c1S(=O)(=O)N1CCC(C(=O)N2c3ccccc3CC2C)CC1 (configuration not stated)	.	.	.	48	76
CCOc1cc(Br)c(Br)c(C=Nc2ccc(NC(C)=O)cc2)c1O	.	.	.	66	55
